# Laboratory results published in PubChem BioAssay (NCATS).
# Values joined by “and” are separate entries in the source; they are usually repeats but may differ in a detail not shown here. Equal entries are not always repeated. Results filed as inconclusive are left out. Entries that show only a call come without a potency. Where a structure was tested more than once in an assay, its records may differ in their call. Active and inactive are the calls of the source. Unless noted, calls follow the shape of the dose curve; as a rule, active = well fitted curve in the direction sought with a large enough effect; inconclusive = small, poorly fitted or top-dose-only effect, or another doubt; inactive = no such curve, though single readings can be large; an effect the other way counts as inactive or inconclusive.
# Columns and labels:
# [1] = Primary qHTS for small molecule stabilizers of the endoplasmic reticulum resident proteome: Secreted ER Calcium Modulated Protein (SERCaMP) assay (AID 1508630); conditions: SH-SY5Y GLuc-SERCaMP (Gaussia luciferase released on ER calcium loss) secretion, thapsigargin, luminescence; series mostly up to 38.4 µM
# How it was run: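 The SH-SY5Y reporter protocol was run at 3 concentrations up to 38.3 uM (primary) or 11 concentrations (follow-up): 16 h compound, 100 nM thapsigargin for 4 h, then extracellular luciferase luminescence.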
# [2] = Counterscreen qHTS for small molecule stabilizers of the endoplasmic reticulum resident proteome: GLuc-NoTag assay (AID 1508627); conditions: Gaussia luciferase NoTag secretion counterscreen, luminescence, thapsigargin 100 nM for final 4 h; series mostly up to 76.4 µM; also: potency is read from the fitted curve at half-maximal effect
# How it was run: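 Counterscreen line: SH-SY5Y-GLuc-NoTag. Seed, 5 h; compound, 19 h; thapsigargin 100 nM, 4 h; 37C/5% CO2. Readout: secreted GLuc luminescence, coelenterazine 0.07x final, no lysis.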
# [3] = Cell Viability qHTS for small molecule stabilizers of the endoplasmic reticulum resident proteome (AID 1508629); conditions: cell viability counter-screen, 100 nM thapsigargin for final 4 h;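 also: compound exposure about 46 h in total before the viability read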; also: potency is read from the fitted curve at half-maximal effect;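 as to max response: human SH-SY5Y neuroblastoma cells carrying the GLuc-SERCaMP reporter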
# [4] = A High-Content qHTS Against Drug Library for the Identification of Small Molecules that Inhibit DYT1 Early Onset Primary Dystonia-Associated Cell Pathology (AID 1645839; calls by dose curve; also: potency is read from the fitted curve at half-maximal effect); conditions: HEK293 Flp-In EGFP-delE TorsinA, punctate imaging, 48 h; series mostly up to 46.1 µM
# How it was run: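 Cells were seeded and left for 24 h, then dosed with compound alongside tetracycline induction of mutant EGFP-TorsinA. They were incubated for 48 h, fixed in 4% paraformaldehyde, permeabilized and imaged for mislocalization (%pathology) and cell count.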
# [5] = biological target: Cytochrome P450 2D6 (Homo sapiens) (UniProt P10635); experiment: Cytochrome P450 family 2 subfamily D member 6 (CYP2D6) small molecule antagonists: luciferase biochemical (cell-free) qHTS assay (AID 1645840; active = well fitted curve in the direction sought with a large enough effect in the repeat runs; an effect the other way counts as inactive or inconclusive; also: nearly all actives have a fitted effect of over 55% in size; also: potency is read from the fitted curve at half-maximal effect); conditions: P450-Glo CYP2D6 enzyme, luciferin luminescence, 1 h; series mostly up to 57.4 µM
# How it was run: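 P450-Glo CYP2D6 system: proluciferin substrate converted by enzyme to luciferin, read by luminescence proportional to activity. Enzyme-substrate mix with compound 10 min at room temperature, then NADPH regeneration 1 h before detection reagent.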
# [6] = biological target: Cytochrome P450 2C9 (Homo sapiens) (UniProt P11712); experiment: Cytochrome P450 family 2 subfamily C member 9 (CYP2C9) small molecule antagonists: luciferase biochemical (cell-free) qHTS assay (AID 1645842; active = well fitted curve in the direction sought with a large enough effect in the repeat runs; an effect the other way counts as inactive or inconclusive; also: nearly all actives have a fitted effect of over 55% in size; also: potency is read from the fitted curve at half-maximal effect); conditions: P450-Glo CYP2C9 enzyme assay, luciferin luminescence; series mostly up to 57.4 µM
# How it was run: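 P450-Glo CYP2C9 system: proluciferin substrate with enzyme in mix containing 0.4% BSA, 10 min at room temperature, then NADPH regeneration solution added and incubated 1 h at 37C. Detection reagent stopped reaction; luminescence read after 20 min as RLU.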
# [7] = Confirmatory qHTS for small molecule stabilizers of the endoplasmic reticulum resident proteome: Secreted ER Calcium Modulated Protein (SERCaMP) assay (AID 1508628); conditions: SERCaMP secreted luciferase ER calcium/proteostasis reporter; series mostly up to 76.3 µM; also: nearly all actives have a fitted effect of over 40% in size; also: potency is read from the fitted curve at half-maximal effect
# How it was run: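 GLuc-SERCaMP-expressing SH-SY5Y cells, pretreated 16 h with compound, are challenged with thapsigargin to empty ER calcium stores; after 4 h, coelenterazine is added directly to the medium and luminescence is imaged.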
# Papain (Carica papaya) = Papain (Carica papaya) (UniProt P00784); experiment: Primary qHTS assay for inhibitors of the protease papain (AID 1645873); conditions: papain Z-FR-AMC cleavage, AMC fluorescence; series mostly up to 49.8 µM;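 also: papain turnover of Z-FR-AMC read as the AMC fluorescence gain over 10 min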
# Papain (Carica papaya), sequence (P00784 whole entry, looked up): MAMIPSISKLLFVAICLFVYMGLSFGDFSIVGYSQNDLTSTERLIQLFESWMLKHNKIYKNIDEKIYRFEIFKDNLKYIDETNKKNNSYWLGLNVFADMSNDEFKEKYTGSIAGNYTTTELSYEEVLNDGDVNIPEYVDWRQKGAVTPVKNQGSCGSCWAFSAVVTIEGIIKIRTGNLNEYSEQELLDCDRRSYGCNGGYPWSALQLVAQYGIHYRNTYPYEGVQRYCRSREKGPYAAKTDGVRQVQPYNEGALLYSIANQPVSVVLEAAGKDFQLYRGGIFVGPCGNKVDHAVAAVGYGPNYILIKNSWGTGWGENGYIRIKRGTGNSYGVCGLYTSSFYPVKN
# Cytochrome P450 2D6 (Homo sapiens), sequence (P10635 whole entry, looked up): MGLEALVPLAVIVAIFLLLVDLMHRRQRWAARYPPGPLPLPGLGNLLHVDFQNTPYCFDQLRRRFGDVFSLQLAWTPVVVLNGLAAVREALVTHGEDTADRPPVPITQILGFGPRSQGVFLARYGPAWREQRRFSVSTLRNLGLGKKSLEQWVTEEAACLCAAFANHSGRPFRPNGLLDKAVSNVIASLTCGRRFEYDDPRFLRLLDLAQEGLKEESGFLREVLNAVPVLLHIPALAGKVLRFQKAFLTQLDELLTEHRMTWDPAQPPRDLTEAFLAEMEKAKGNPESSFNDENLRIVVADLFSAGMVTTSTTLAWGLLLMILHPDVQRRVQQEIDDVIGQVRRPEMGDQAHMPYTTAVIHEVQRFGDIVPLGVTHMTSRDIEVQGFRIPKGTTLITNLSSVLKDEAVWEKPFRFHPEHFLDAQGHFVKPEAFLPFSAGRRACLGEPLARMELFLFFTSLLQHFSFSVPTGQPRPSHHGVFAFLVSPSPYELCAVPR
# Cytochrome P450 2C9 (Homo sapiens), sequence (P11712 whole entry, looked up): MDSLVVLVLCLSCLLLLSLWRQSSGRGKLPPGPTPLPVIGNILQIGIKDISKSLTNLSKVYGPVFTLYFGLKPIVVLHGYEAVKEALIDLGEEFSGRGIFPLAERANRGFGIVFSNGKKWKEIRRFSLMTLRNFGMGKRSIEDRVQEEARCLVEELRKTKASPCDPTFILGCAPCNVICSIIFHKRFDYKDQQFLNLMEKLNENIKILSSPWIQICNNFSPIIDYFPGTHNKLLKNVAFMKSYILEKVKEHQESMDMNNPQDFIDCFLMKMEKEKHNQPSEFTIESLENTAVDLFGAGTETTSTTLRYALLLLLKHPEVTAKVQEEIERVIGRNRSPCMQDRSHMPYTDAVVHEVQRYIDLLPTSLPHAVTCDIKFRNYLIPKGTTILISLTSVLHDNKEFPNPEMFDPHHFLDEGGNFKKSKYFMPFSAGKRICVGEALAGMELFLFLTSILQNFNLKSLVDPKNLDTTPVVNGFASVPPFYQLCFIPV
smiles,measurement,setting,value
CN1CCc2cccc3c2C1Cc1ccc(O)c(O)c1-3 (stereo not given),Potency,[1],inactive
N=C1N=C(N)c2cc3ccccc3cc21,Potency,[2],89.1 µM (active)
same,Potency,[3],39.8 µM (active)
same,Potency,[4],35.5 µM (active)
same,Potency,[5],31.7 µM (active)
same,Potency,[6],inactive
NCCO,Potency,[2],inactive
same,Potency,[4],inactive
same,Potency,[5],inactive
same,Potency,[6],inactive
Cc1c(C(=O)O)c(O)cc2c1C(=O)c1c(O)c([C@@H]3O[C@H](CO)[C@@H](O)[C@H](O)[C@H]3O)c(O)c(O)c1C2=O,Potency,[7],44.7 µM (active)
same,Potency,[4],inactive
same,Potency,[5],inactive
O=C1CN(/N=C/c2ccc(-c3ccc([N+](=O)[O-])cc3)o2)C(=O)N1,Potency,[2],inactive
same,Potency,[7],11.2 µM (active)
same,max response,[3],25.5% (inactive)
CC(C)OC(=O)c1cc(C(=O)OC(C)C)cc([N+](=O)[O-])c1,Potency,[2],inactive
same,Potency,[4],inactive
same,Potency,[5],3.73 µM (active)
same,Potency,[6],0.748 µM (active)
Cn1cc(C2=C(c3ccc(Cl)cc3Cl)C(=O)NC2=O)c2ccccc21,Potency,[2],0.447 µM (active)
same,Potency,[7],39.8 µM (active)
same,Potency,[1],inactive
same,Potency,Papain (Carica papaya),inactive
O=C(O)Cc1ccc2c(c1)C(=O)c1ccccc1CO2,Potency,[2],inactive
same,Potency,[7],inactive
same,max response,[3],16.2% (inactive)
same,Potency,[4],inactive
same,Potency,[5],inactive
same,Potency,[6],inactive
O=C(/C=C/c1ccc(O)c(O)c1)OCCc1ccccc1,Potency,[2],inactive
same,Potency,[7],inactive and 4.47 µM (active)
same,Potency,Papain (Carica papaya),inactive
Oc1cc2c(cc1O)CN(C(=S)NCCc1ccc(Cl)cc1)CCC2,Potency,[7],15.8 µM (active)
same,Potency,Papain (Carica papaya),inactive
CCCN(CC1CC1)c1nc(C)nc(Nc2c(Cl)cc(Cl)cc2Cl)c1Cl,Potency,[2],inactive
same,Potency,[7],inactive
same,max response,[3],17.8% (inactive)
same,Potency,[1],inactive
same,Potency,Papain (Carica papaya),inactive
